Assay results from PubChem BioAssay (NCATS).
Unmarked numbers belong to inactive results. Records with an inconclusive call do not appear. Activity calls are given as the source filed them. Unless noted, the call rests on the fitted dose curve; in most records, active means well fitted curve in the direction sought with a large enough effect; inconclusive means small, poorly fitted or top-dose-only effect, or another doubt; inactive means no such curve, though single readings can be large; an effect the other way counts as inactive or inconclusive.

Tests used:
Tov112D = test: Primary qHTS to identify gynecologic anti-cancer compounds using libraries of approved drugs and bioactive compounds (AID 1345084); details: Gynecologic cancer cell panel viability, ATPlite luminescence, 48 h; series mostly up to 57.5 µM; further: nearly all actives have a fitted effect of over 55% in size; further: potency means the concentration at half of the fitted maximal effect
In short: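 ATP-based viability (ATPlite), 1,000 cells/well, 16 h pre-incubation, 48 h compound at 37 C, 5% CO2, 15 min RT before read.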

[1] = Drug repurposing screens with cells derived from glioblastoma tumor samples (AID 1345199); details: GBM patient neurospheres viability, ATP luminescence, 48 h; further: nearly all actives have a fitted effect of over 40% in size; further: potency means the concentration at half of the fitted maximal effect; on activity, negative = cell killing: on the % scale 0 is the no-effect control and ±100 the full control effect
In short: (§1)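 Primary testing used CD133+ neurospheres from four GBM patients, seven concentrations, 48 h exposure and ATP-based viability; confirmation added three slower-growing patient lines.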

astro = test: as above; details: viability, ATP luminescence, 48 h; series mostly up to 45.9 µM
In short: as §1

[2] = target: Nuclear receptor subfamily 1 group I member 2 (Rattus norvegicus) (UniProt Q9R1A7); test: qHTS assay for small molecule activators of the rat pregnane X receptor (rPXR) signaling pathway (AID 651751; call rule not given here; further: 0% is about no effect); details: rPXR reporter cells, luciferase (One-Glo), 24 h
[3] = qHTS assay to identify inhibitors of the type 1 interferon - major histocompatibility complex class I in skeletal muscle: Counter screen cell viability and HiBit confirmation (AID 1347412); details: iHSKM muscle cells + IFN-b, HiBiT or CellTiter-Glo, 24 h, at 45.9 µM (top of the series); further: on the % scale 0 is the no-effect control and ±100 the full control effect; nearly all actives have a fitted effect of over 60% in size
In short: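 After 24 h with human IFN-beta (4 ng/ml) and compound titrations (top 46 uM final, 1:3, 12 points), HLA-B HiBit myoblasts were lysed for either Nano-Glo HiBiT luminescence or CellTiter Glo viability on paired plates.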

[4] = at 45.9 µM (top of the series), tumour line B
[5] = at 45.9 µM (top of the series), tumour line D

Chain of Nuclear receptor subfamily 1 group I member 2 (Rattus norvegicus) (Q9R1A7 whole entry, looked up): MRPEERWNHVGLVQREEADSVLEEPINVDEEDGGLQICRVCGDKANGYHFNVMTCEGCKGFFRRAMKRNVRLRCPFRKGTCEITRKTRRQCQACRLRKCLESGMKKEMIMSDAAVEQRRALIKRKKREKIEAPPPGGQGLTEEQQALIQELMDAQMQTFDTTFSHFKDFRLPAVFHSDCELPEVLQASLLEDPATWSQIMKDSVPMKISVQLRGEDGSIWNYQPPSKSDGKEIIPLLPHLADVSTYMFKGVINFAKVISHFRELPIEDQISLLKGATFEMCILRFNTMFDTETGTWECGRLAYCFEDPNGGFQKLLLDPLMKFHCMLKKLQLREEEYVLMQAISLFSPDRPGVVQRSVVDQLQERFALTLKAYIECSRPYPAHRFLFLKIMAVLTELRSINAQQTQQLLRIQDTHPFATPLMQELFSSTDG

In the case of CN1C(C(=O)Nc2ccccn2)=C(O)c2sccc2S1(=O)=O, the Potency (Tov112D) is reported as “inactive”, the activity, negative = cell killing ([1]; at 20 µM (top of the series), tumour line C) is reported as 2.25% and the activity, negative = cell killing ([1]; at 21.2 µM (top of the series), tumour line B) is reported as -11.7%. The activity, negative = cell killing ([1]; at 21.2 µM (top of the series), tumour line D) was -11.3% and the Potency (astro) was “inactive”.

In the case of N[C@@H](Cc1cc(I)c(Oc2cc(I)c(O)c(I)c2)c(I)c1)C(=O)O, the Potency (Tov112D) is reported as “inactive”, the activity, negative = cell killing [1, 4] is reported as -5.58% and the activity, negative = cell killing [1, 5] is reported as -1.99%. The activity, negative = cell killing ([1]; at 46.1 µM (top of the series), tumour line C) was -6.06% and the max response [2] was 4.68%.

For CCc1nc(N)nc(N)c1-c1ccc(Cl)cc1, the Potency (Tov112D) was 14.1 µM (active) and the Potency (astro) was “inactive”.

With Cn1c(NCCN(CCO)CCCc2ccc([N+](=O)[O-])cc2)cc(=O)n(C)c1=O the Potency (Tov112D) was “inactive” and the Potency (astro) was “inactive”.

With CC1=C(C)C(=O)C(C(CCCCCC(=O)O)c2ccccc2)=C(C)C1=O (centres undefined) the Potency (Tov112D) was “inactive”, the activity, negative = cell killing [1, 4] was -10.7% and the activity, negative = cell killing [1, 5] was 17%. The Potency (astro) was “inactive”.

For COC(=O)C1=C(C)NC(C)=C(C(=O)OCCCN2CCC(c3ccccc3)(c3ccccc3)CC2)C1c1cccc([N+](=O)[O-])c1 (centres undefined), the Potency (Tov112D) was “inactive”, the Potency (astro) was 17.8 µM (active) and the activity change, negative = inhibition ([3]; HiBiT) was 4.03%. For the same molecule, the activity change, negative = inhibition ([3]; Viability) was -24.5%.

With COCCCOc1ccnc(CS(=O)c2nc3ccccc3[nH]2)c1C (centres undefined) the Potency (Tov112D) was “inactive” and the Potency (astro) was 22.4 µM (active).

With Cc1c(OCC(F)(F)F)ccnc1CS(=O)c1nc2ccccc2[nH]1 (centres undefined) the Potency (Tov112D) was “inactive” and the Potency (astro) was “inactive”.

With CC1(C)CCC(C)(C)c2cc(NC(=O)c3ccc(C(=O)O)cc3)ccc21 the Potency (Tov112D) was “inactive”, the activity, negative = cell killing [1, 4] was -10.2% and the activity, negative = cell killing [1, 5] was -17.2%. It also gave an activity, negative = cell killing ([1]; at 46 µM (top of the series), tumour line A) of -36.1%, an activity change, negative = inhibition ([3]; HiBiT) of 1.95% and an activity change, negative = inhibition ([3]; Viability) of -0.914%.

For CC(C)c1ccc2oc3nc(N)c(C(=O)O)cc3c(=O)c2c1, the Potency (Tov112D) was 7.94 µM (active) and the Potency (astro) was 1.78 µM (active).
